Test results: PubChem BioAssay AID463173 (ICCB-Longwood Screening Facility, Harvard Medical School, 2010)
The whole screen tested about 52,000 compounds, of which about 1,700 (3.3%) were called active. Shown is part of a subset that was picked to be rich in actives. Values without a mark were called inactive. Rule as the data show it: active = survival mostly below about 52% (no sharp cut-off); inactive = mostly above about 56%.

What follows are compounds tested on Wild type (assay: growth inhibition of S. aureus wild type versus tarO mutant, primary screen, teichoic acid synthesis inhibitors, RN4220, OD600 (AID 463173)). Settings: S. aureus RN4220 wild type/DeltatarO growth, OD600, 18 h, hits give low values, screened at 18.75 µg/mL (by protocol).

| SMILES | survival |
| --- | --- |
| CCc1nccn1S(=O)(=O)c1cc(Br)ccc1Br | 69% |
| COc1ccc(C(=O)/C=C/c2cn(CC(O)CN3CCc4ccccc43)c3ccccc23)cc1 (stereo unspecified) | 63% |
| CC1CCN(CC(=O)N2CCCc3c2c(=O)oc2ccc(OCc4ccccc4)cc32)CC1 | 86% |
| COc1cccc(CC(=O)Nc2ccc(-c3nc4ccccc4s3)cc2Cl)c1 | 73% |
| CCCn1cnc2cc(NCc3ccccc3OCC)ccc21 | 61% |
| Cc1nc(-c2ccccc2)sc1-c1ccc(SCC(=O)Nc2ccccc2)nn1 | 41% |
| COc1ccc(NC(=O)c2noc3c2CCCC3)cc1Cl | 82% |
| COc1ccc(NC(=O)CCc2nc3cccnc3n2-c2ccccc2)c(OC)c1 | 68% |
| COc1ccccc1NC(=O)COC(=O)CC(C)(C)CC1=NS(=O)(=O)c2ccccc2N1 | -3% (active) |
| O=C(NCCCN1CCN(c2ccc(F)cc2)CC1)Nc1ccc(Cl)cc1 | 64% |
| CCOc1ccc(Nc2c(S(=O)(=O)c3ccccc3)cnc3ccccc23)cc1 | 38% |
| Nc1c(-c2nc(-c3ccc4c(c3)OCO4)cs2)c2ccccn2c1C(=O)c1ccccc1 | 86% |
| Cc1[nH]c2ccccc2c1C1(O)C(=O)N(Cc2ccccc2)c2ccc(Cl)cc21 (stereo unspecified) | 28% |
| COc1ccccc1N1CCN(c2cc(C)nc3nc(-c4ccc(Cl)cc4)nn23)CC1 | 78% |
| Cc1cc(C)cc(OCCn2c(CCNC(=O)C3CCCCC3)nc3ccccc32)c1 | 105% |
| COC(=O)c1ccccc1NC(=O)C1=C(C)C(=O)OC12CCC(C)CC2 (stereo unspecified) | -6% (active) |
| CCOC(=O)CSc1nc2c(sc3ccccc32)c(=O)n1CCO | -6% (active) |
| CCc1ccccc1NC(=O)Nc1ccc2snnc2c1 | 82% |
| CCCSc1nnc2c(n1)OC(c1ccc(Br)s1)Nc1ccccc1-2 (stereo unspecified) | 88% |
| CCOC(=O)c1sc2ncn(CC(=O)Nc3ccc(OC)c(Cl)c3)c(=O)c2c1C | 78% |
| COC(=O)c1c(SC)nc2ccccc2c1OCc1ccc(C)cc1 | 75% |

| SMILES | survival |
| --- | --- |
| COc1cccc(N2CCN(C(=O)c3cnc4c(-c5ccc(F)cc5)c(C)nn4c3C)CC2)c1 | -6% (active) |
| CC1=C(c2ccc(C)c(C)c2)S(=O)(=O)N=C1N1CCC(C(=O)N2CCCCC2)CC1 | 129% |
| CCOC(=O)c1cc2c(=O)n3ccccc3nc2n(Cc2ccco2)c1=NC(=O)c1ccccc1OC | 64% |
| Cc1cccc(S(=O)(=O)Nc2cccc(-c3ccc(N4CCCCC4)nn3)c2)c1 | 69% |
| O=S1(=O)C=C(Sc2nc3ccccc3s2)c2ccccc21 | 0% (active) |
| CCC1CN(C(=O)C2CCN(S(=O)(=O)c3c(C)noc3/C=C/c3ccccc3F)CC2)c2cc(Cl)ccc2O1 (stereo unspecified) | 71% |
| CCOC(=O)c1cnc2c(C)cc(C)cc2c1NCCN1CCOCC1 | 53% |
| COc1ccccc1-n1nc(-c2ccccc2)c2cnc3c(F)cc(F)cc3c21 | 119% |
| COc1cc(NC(=O)Cn2c(-c3ccccc3)cc(C(C)=O)c2C)cc(OC)c1 | 92% |
| CCCn1c2ccccc2c2cnn(CC(=O)N(CCCOC(C)C)Cc3ccco3)c(=O)c21 | 76% |
| CCCCC1CCC(C(=O)N2CC(=O)Nc3ccc(Cl)cc3C2c2ccc(F)cc2)CC1 (stereo unspecified) | 71% |
| COc1ccccc1Nc1sc(C(=O)c2ccc3c(c2)OCO3)c(N)c1S(=O)(=O)c1ccccc1 | 83% |
| COc1cccc(NC(=O)c2cc3c(=O)n(Cc4cccnc4)ccc3nc2C)c1 | 78% |
| CN(C)C(=O)C1Cc2ccccc2CN1S(=O)(=O)c1ccc(F)cc1 (stereo unspecified) | 105% |
| COc1ccccc1OCCCn1c(C2CC(=O)N(c3ccc(F)cc3)C2)nc2ccccc21 (stereo unspecified) | 101% |
| O=C(NCCSCc1c(F)cccc1Cl)C1CCN(S(=O)(=O)Cc2ccccc2)CC1 | 87% |
| CCN(CC)C(C)C(=O)Nc1c(C)cccc1C (stereo unspecified) | 109% |
| CCCc1nc2sc3c(N4CCC(C)CC4)ncnc3c2c2c1CCCC2 | 75% |
| CCOC(=O)c1c(S(=O)(=O)N2CCC(C(=O)Nc3ccc(C)cn3)CC2)c(C)n(C)c1C | 70% |
| CCCCN(C)CCCNC(=O)c1cc(-c2ccc(Br)s2)nc2ccccc12 | 26% (active) |
| COc1ccc(S(=O)(=O)NCCc2csc(-c3ccc(F)cc3)n2)cc1F | 81% |

| SMILES | survival |
| --- | --- |
| CCCCCSc1nc2sc3c(c2c(=O)n1-c1ccc(OC)cc1)CCN(C(C)=O)C3 | -21% (active) |
| CCOC(=O)c1cc(-c2ccccc2)n(-c2cccc(C(=O)Nc3cc(OC)cc(OC)c3)c2)c1C | 88% |
| CCn1c2ccccc2c2cc(CN3CCN(Cc4ccco4)CC3)ccc21 | 104% |
| CC1CCN(S(=O)(=O)c2cc(C(=O)Nc3ccc(Br)cc3F)n(C)c2)CC1 | 77% |
| Cc1ccc(C(=O)c2oc3ccccc3c2NC(=O)c2nc(S(C)(=O)=O)ncc2Cl)cc1F | 83% |
| Cc1ccc(-c2cc(C(=O)Oc3ccccc3)c3cccc(C)c3n2)cc1 | 13% (active) |
| Cc1ccc(NC(=O)c2cc(S(=O)(=O)NCCC3=CCCCC3)ccc2F)cc1C | -3% (active) |
| Oc1c(C(c2ccccc2)N2CCN(Cc3ccccc3)CC2)sc2nc(-c3ccco3)nn12 (stereo unspecified) | 10% (active) |
| CCOc1ccc(S(=O)(=O)Nc2cccc(-c3ccc(OCC)nn3)c2)cc1 | 71% |
| COc1ccc(N2CCN(c3ncccc3-c3nc(-c4ccccc4C)no3)CC2)cc1 | 87% |
| COc1ccc(CCNCc2ccc3c(c2)n(C)c(=O)n3C)cc1OC | 111% |
| CCOC(=O)c1noc2ncn(CC(=O)Nc3cc(Cl)ccc3OC)c(=O)c12 | 76% |
| Oc1ccccc1-c1nc(/C=C/c2ccccc2)nn1-c1ccccc1 | 2% (active) |
| Cn1c(=O)c2c(-c3ccccc3)n3c(c2n(C)c1=O)C(c1ccc([N+](=O)[O-])cc1)Nc1ccccc1-3 (stereo unspecified) | 21% |
| COc1ccc(-n2c(=O)c3sc4ccccc4c3n(Cc3ccccc3C)c2=O)cc1OC | 89% |
| COc1ccccc1C(=O)NC1(C(F)(F)F)C(=O)NC(C)=C1C#N (stereo unspecified) | 90% |
| COc1cccc(CNC(=O)CC(c2ccc(F)cc2)N2Cc3ccccc3C2=O)c1 (stereo unspecified) | 82% |
| CCOc1cccc(CC(=O)N2CCc3c([nH]c4ccccc34)C2c2ccc(C)cc2)c1OCC (stereo unspecified) | 83% |
| CC(=O)C1=C(c2ccc(Cl)cc2)N(C(C)=O)n2c(nnc2C2CCCCC2)S1 | 85% |
